KDM5B inhibitor: Primary screen for KDM5B Histone Demethylases FDH-coupled qHTS; KDM5B demethylase, FDH-coupled NADH fluorescence (FDH is formaldehyde dehydrogenase); Potency, µM (series often up to 57.7 µM), most hits filed as inhibitors; 220,000 tested, 2.6% active; AID 1347165, 2019; active = well fitted inhibition curve with a large enough effect; note: 0% is about no effect; nearly all actives have a fitted effect of over 70% in size
Target sequence (Q9UGL1 whole entry, looked up): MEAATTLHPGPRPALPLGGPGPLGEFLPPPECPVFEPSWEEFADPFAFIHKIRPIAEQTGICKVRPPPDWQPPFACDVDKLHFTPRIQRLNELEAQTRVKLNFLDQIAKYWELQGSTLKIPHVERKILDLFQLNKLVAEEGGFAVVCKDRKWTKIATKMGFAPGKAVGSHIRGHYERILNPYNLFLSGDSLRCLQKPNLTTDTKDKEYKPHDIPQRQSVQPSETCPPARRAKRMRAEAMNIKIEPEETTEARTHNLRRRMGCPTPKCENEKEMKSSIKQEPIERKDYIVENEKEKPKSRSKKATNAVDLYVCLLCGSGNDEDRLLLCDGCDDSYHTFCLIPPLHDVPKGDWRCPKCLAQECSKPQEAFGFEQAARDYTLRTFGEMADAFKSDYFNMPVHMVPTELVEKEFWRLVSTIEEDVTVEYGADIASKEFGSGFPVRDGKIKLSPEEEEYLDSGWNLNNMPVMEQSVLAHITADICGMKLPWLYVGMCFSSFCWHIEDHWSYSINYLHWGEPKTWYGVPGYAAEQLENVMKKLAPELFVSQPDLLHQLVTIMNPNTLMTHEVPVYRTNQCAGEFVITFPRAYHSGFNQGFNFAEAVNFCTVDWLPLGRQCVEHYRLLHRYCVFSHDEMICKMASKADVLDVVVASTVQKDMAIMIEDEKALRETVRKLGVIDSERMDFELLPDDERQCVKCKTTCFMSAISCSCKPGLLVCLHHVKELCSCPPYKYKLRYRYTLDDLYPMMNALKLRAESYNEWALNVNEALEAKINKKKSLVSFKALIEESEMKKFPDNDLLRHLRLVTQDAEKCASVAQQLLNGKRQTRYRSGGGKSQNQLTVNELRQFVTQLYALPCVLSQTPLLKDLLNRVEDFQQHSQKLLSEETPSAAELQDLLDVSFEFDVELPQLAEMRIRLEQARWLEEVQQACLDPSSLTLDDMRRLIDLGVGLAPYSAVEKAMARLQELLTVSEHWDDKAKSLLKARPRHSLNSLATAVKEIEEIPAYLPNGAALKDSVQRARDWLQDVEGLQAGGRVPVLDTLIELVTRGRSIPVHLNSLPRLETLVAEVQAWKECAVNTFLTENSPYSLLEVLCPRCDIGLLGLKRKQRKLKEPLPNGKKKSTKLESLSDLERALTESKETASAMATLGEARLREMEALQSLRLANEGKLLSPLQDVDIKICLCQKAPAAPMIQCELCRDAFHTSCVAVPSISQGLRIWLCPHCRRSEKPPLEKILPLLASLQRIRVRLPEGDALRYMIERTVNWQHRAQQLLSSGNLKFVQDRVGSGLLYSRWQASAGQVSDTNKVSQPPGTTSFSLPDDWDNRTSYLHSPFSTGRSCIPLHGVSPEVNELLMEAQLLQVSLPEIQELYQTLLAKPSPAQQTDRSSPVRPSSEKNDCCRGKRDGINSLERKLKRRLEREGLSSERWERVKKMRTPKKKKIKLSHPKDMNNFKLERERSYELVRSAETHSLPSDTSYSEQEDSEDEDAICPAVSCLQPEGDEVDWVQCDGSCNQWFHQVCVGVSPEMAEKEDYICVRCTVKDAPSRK
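Inhibition is measured as reduced NADH fluorescence generation from FDH coupling to formaldehyde release. Truncated KDM5BΔAP at 200 nM final acts on H3K4me3 peptide (12.5 µM in substrate mix) in pH 7.5 HEPES buffer with Tween-20, 30 min, room temperature.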
An asterisk follows results filed as active; i = inactive. The full list was thinned out, with hits kept by preference. Potency is the fitted concentration of half-maximal effect.

SMILES | KDM5B inhibitor
COc1ccc(-c2cc3nc4c(c(=O)n3[nH]2)CN(C(=O)Cc2ccc(NC(C)=O)cc2)CC4)cc1 | 14µM*
O=C(COC(=O)COc1ccccc1F)Nc1ccc(Cl)cn1 | i
CCOCCCn1c(=NC(C)=O)c(C#N)cc2c(=O)n3cccc(C)c3nc21 | i
CCc1ccc(NC(=O)Cn2cc(OC)c(=O)cc2CSc2ccc(F)cc2)cc1 | i
O=C(NCC(c1ccccc1)c1c[nH]c2ccccc12)c1ccccc1 (stereo not given) | i
c1ccc(CN2CCNc3cnc(-c4ccc(N5CCOCC5)cc4)cc3C2)cc1 | 35µM*
O=C(CCC1CCCN(S(=O)(=O)c2ccccc2)C1)N1CCN(c2ccccn2)CC1 (stereo not given) | 22µM*
COCCNC(=O)C[C@@H]1C[C@@H](C(C)C)[C@H](CNS(=O)(=O)c2ccc(OC)cc2)C=C1C | 22µM*
COc1ccc(C(=O)N2CC[C@@H]3CN(S(C)(=O)=O)[C@@H]3C2)c(OC)c1 | i
CC(C)Nc1ncnc2c1CN(C1CCCNC1)C(=O)CN2C (stereo not given) | 63µM*
COc1ccc(-c2noc([C@@H]3CCCN3C(=O)Cc3ccccc3OC)n2)cc1 | i
CCc1cnc(N2CCC(COc3ccc4c(cnn4CC[S+](C)(=O)[O-])c3)CC2)nc1 | 32µM*
COc1cccc([S+](=O)([O-])N2CCC3(C2)NC(=O)c2ccccc2CO3)c1 (stereo not given) | i
COc1ccc(OC)c(CCNC(=O)c2ccc(Cl)c(N3C(=O)CCS3(=O)=O)c2)c1 | i
Cc1cc(C)c(CNC(=O)c2nc(-c3ccccc3O)cc3c2ccn3C(C)C)c(=O)[nH]1 | i
O=C(NCCc1nc(Cc2ccccc2)no1)[C@H]1CCC[C@@H](O)C1 | i
CCN(C)C(C)C(=O)N1CCc2onc(-c3ccc(C(F)(F)F)cc3)c2C1 (stereo not given) | i
Cc1ccc2nc(NC(=O)C3CC(=O)N(c4n[nH]c5cccc(F)c45)C3)sc2c1 (stereo not given) | i
O=C(O)CCSc1sc(=S)sc1SCCC(=O)O | i
Cn1c(=O)c2[nH]c(N3CCN(c4ccc(F)cc4)CC3)nc2n(C)c1=O | i
CCCn1c(CNC(=O)c2ccc(F)cc2)nc2ccccc21 | i
C=CCc1ccccc1OCC(O)Cn1nc(C(N)=O)c2ccccc2c1=O (stereo not given) | i
Cc1ccc(-c2csc(=S)n2CC(=O)O)cc1 | i
OCC1CN(c2ncccn2)CC12CCN(Cc1cccc3[nH]ccc13)CC2 (stereo not given) | 32µM*
CCC1CCc2c(sc(NC(=O)/C=C/c3ccc(C(C)(C)C)cc3)c2C#N)C1 (stereo not given) | i
SMILES | KDM5B inhibitor
O=C1NCCCCCCN(C(=O)c2cc3ccccc3[nH]2)[C@H]2CCC[C@@H]12 | i
S=c1sc2c(s1)SCCS2 | i
O=C1C(Cl)=C(NCc2cccnc2)C(=O)c2ccccc21 | i
CCOC(=O)C1=CNc2nncn2C1(O)C(F)(F)F (stereo not given) | i
Cc1cnc(-c2ccccc2)n1CCNC(=O)c1cccnc1 | i
CN1CCN(c2cc(=O)c3ccnc(-c4ccc([S+](C)(=O)[O-])cc4)c3o2)CC1 | 32µM*
Cc1ccc(C(=O)/C=C\N(C)C)cc1C | i
CC(=O)Nc1cccc(-c2cn(C)c(=O)n3cc(COc4ccccc4)nc23)c1 | i
Cc1nn2c(c1-c1ccccc1Oc1ccccc1)N(C(=O)c1cccc(C#N)c1)CCC2 | i
COc1cccc(CNC2CCCc3nc(-c4cccnc4)ncc32)c1 (stereo not given) | i
O=C(O)C1CC(=O)N(c2ccc(S(=O)(=O)Nc3cc(F)cc(F)c3)cc2)C1 (stereo not given) | i
Cc1cc(C)c(C(=O)C(C)OC(=O)c2ccc(CO)cc2)cc1C (stereo not given) | i
O=C(CCCc1ccccc1)Nc1ccc(OC2CCNCC2)nc1 | 18µM*
CCOC(=O)C1CCN(C(=O)COC(=O)c2cn(-c3ccccc3)nc2-c2ccccc2)CC1 | i
COc1ccc(OCCn2cc(S(=O)(=O)N3CCCC3)ccc2=O)cc1 | i
CCC(C)NC(=O)CCNC(=O)c1ccc2nc(C)c(C)nc2c1 (stereo not given) | i
Cc1ccc(C(=O)N2CCCN(c3cc(-c4ccc(F)cc4)[nH]n3)CC2)cc1 | i
CN1CCN(Cc2cc(=O)oc3cc(-c4ccccc4)c(O)cc23)CC1 | i
COc1ccc(CNCC(O)COc2ccc(C(C)(C)C)cc2C)cc1OC (stereo not given) | i
CCOc1ccc(C(=O)Nc2ccc3oc(-c4ccccc4C)nc3c2)cc1 | i
CN(C)C[C@@H]1CN(c2ccncn2)C[C@H]1NC(=O)c1ccc(F)cc1Cl | i
Cc1noc(-c2ccn3c(CNC(=O)Cc4cccc(F)c4)nnc3c2)n1 | 28µM*
CN(C)C(=O)c1cc2c(s1)CCC(C(=O)N1CCN(c3ccccc3)CC1)C2 (stereo not given) | i
CCc1ccc(-c2noc(CSc3nc4cc5c(cc4c(=O)n3Cc3ccco3)OCO5)n2)cc1 | i
CN1C(=O)c2cccn2CC1CNC(=O)c1ccccc1 (stereo not given) | i
SMILES | KDM5B inhibitor
COc1cccc(CN2CCNc3cnc(-c4ccccc4)cc3C2)c1 | 35µM*
CC(=O)c1cc(CCC(=O)OC(C)C(=O)C23CC4CC(CC(C4)C2)C3)oc1C (stereo not given) | i
O=C(Cn1nc2ccc(SCc3ccc(Cl)cc3)nn2c1=O)NCc1ccc(F)cc1 | i
COc1ccc(-n2nc(C3CCN(Cc4ccc(C(F)(F)F)cc4)CC3)[nH]c2=O)cc1 | i
COc1ccccc1CC(=O)N1CCCc2ncc(C(=O)Nc3ccccc3)cc21 | i
COc1cccc(-c2nc3cnccn3c2NCCC(=O)N2CCN(C(C)C)CC2)c1 | 28µM*
Cc1nn(-c2ccc(F)cc2)c(Oc2cccc(F)c2)c1CCC(=O)NC(C)C | i
COC(=O)CN(C)Cc1cn(-c2ccc(C)cc2)nc1-c1cccc(C)c1 | i
Cn1nc(C(=O)Oc2cc(Cl)ccc2Cl)c2ccccc2c1=O | i
CC(C)c1ccc(NC(=O)c2cc3ncccn3n2)cc1 | i
CCc1[nH]c(C(=O)OCC(=O)NC2CCCCC2)c(C)c1C(=O)OC | i
Cc1cc(N2CCNC(c3ccccc3)C2)n2nc(C)c(C)c2n1 (stereo not given) | i
CC1=C[C@@H](CN2CCOCC2)[C@H](C(C)C)C[C@H]1Cc1nnc(-c2ccccc2)o1 | i
Cc1ccsc1C(=O)OCC(=O)OC1CC(C)CCC1C(C)C (stereo not given) | i
CCCc1cc(=O)oc2c(C)c(OC/C=C(\C)CCC=C(C)C)ccc12 | i
COCCC(=O)N[C@H]1CC[C@]2(C)CC[C@@H](C(C)C(=O)NC3CC3)[C@H](O)[C@H]2[C@@H]1C (stereo not given in full) | i
CC1(COc2cccnc2)COc2ccc(C(=O)NCc3ccc4c(c3)OCO4)cc2N1 (stereo not given) | 16µM*
O=C(NCc1cccs1)c1cccc2ccccc12 | i
CS(=O)(=O)N1CCn2c(nnc2C2CCNCC2)C1 | i
COCCN(CCOC)C(=O)c1cc(-c2ccco2)nc2ccccc12 | i
COc1cccc([S+](=O)([O-])N2CCn3c(nn(-c4ccc(F)cc4F)c3=O)C2)c1 | 25µM*
CC(C)c1ccccc1NC(=O)Cc1ccc2c(c1)CCC2 | i
CC(=O)Nc1cccc(-c2ccc3c(n2)CN(Cc2ccccc2C)C(=O)CO3)c1 | i
CN(C)C[C@@H]1CN(c2ncccn2)C[C@H]1NC(=O)c1nn(C)c2ccccc12 | 32µM*

Screening data from PubChem.
